Screens as filed in PubChem.
Pf Dd2 growth – inhibitors of Plasmodium falciparum Dd2 growth. P. falciparum Dd2 growth, SYBR Green, 72 h. Potency, µM (highest dose often 28.9 µM), most hits filed as inhibitors. 120,000 compounds, 4.3% hits. AID 1347417; active = well fitted inhibition curve with a large enough effect; note: nearly all actives have a fitted effect of over 65% in size
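Infected erythrocytes (Dd2, 0.3% parasitemia, 2.5% hematocrit final) are added to compound in RPMI-1640/Albumax II medium, grown 72 h at 37C in low oxygen, then lysed with saponin/Triton-X containing SYBR Green and read by fluorescence.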
Hits are given with their value; - = inactive. Shown is part of a subset that was picked to be rich in hits.

SMILES | Pf Dd2 growth
COc1ccccc1CCN1CCCC(CN(C)C(=O)Cn2cccnc2=O)C1 (centres undefined) | -
O=C(Cn1cc(C(=O)c2ccco2)c2ccccc21)Nc1ccccc1Cl | -
O=C(CCc1ccccc1)N1CCCc2ncc(C(=O)N3CCCC[C@@H]3Cc3ccccc3)cc21 | -
O=C(N[C@H]1CO[C@H]2[C@@H]1OC[C@@H]2n1nnnc1Oc1ccccc1)c1cncnc1 | -
COc1ccc(C(=O)N2CCC(N3C(=O)[C@H](OC)[C@@H]3c3ccncc3)CC2)cc1 | -
CCc1ccc(OCC2c3cc(OC)c(OC)cc3CCN2C(=O)c2ccc(S(=O)(=O)N3CCCC3)cc2)cc1 (centres undefined) | 11µM
CC(=O)N1CC2(Cc3ccccc31)CN(C(=O)C1CCCC1)C2 | -
O=C(Nc1ccc(Cl)cc1)N1CCC(N2CCCNC2=O)CC1 | -
CCCc1nn(-c2ccccc2C)c(OC(C)=O)c1-c1ccc(NC(=O)CC)cc1 | -
Cc1nn2c(c1-c1ccccc1OCc1ccccc1)N(C(=O)C(C)C)CCC2 | -
COc1ccccc1CNC(=O)[C@H]1CCC[C@H]1NC(=O)c1ccncc1 | -
CC1(C(=O)NCC2CC2)CCc2cnc(NCc3ccccc3)nc21 (centres undefined) | -
COc1ccc(C(C)NC(=O)c2cc(-c3ccccc3)cn2C)cc1OC (centres undefined) | -
CCn1ccc(C(=O)NCC2Cn3cccc3CN2Cc2ccccc2)n1 (centres undefined) | 14µM
CC(C)N1C[C@@H]2CN(C(=O)CCCn3ccnc3)C[C@]2(C(=O)O)C1 | -
CC1CCN(CCNC(=O)c2ccc(Cn3c(SCc4ccccc4)nc4cccnc43)cc2)CC1 | 10µM
CNC(=O)c1noc(CN2CCCC(CCc3c(F)cccc3F)C2)n1 (centres undefined) | -
COc1ccc(-c2nc(C(C)C)nc3c2CCN(C(C)=O)CC3)cc1 | -
CCOc1ccc(-c2nnc(SCC(=O)NCCc3ccc(OC)c(OC)c3)nc2-c2ccc(OCC)cc2)cc1 | -
CN1CC(c2ccccc2)CC2(CCN(C(=O)c3ccccc3)CC2)C1 (centres undefined) | -
C/C(=C\c1ccccc1)CN1CCCC12Cc1ccccc1CNC2=O (centres undefined) | -
COc1cccc(CC(=O)N2CCCCCCNC(=O)CC2)c1 | -
Cc1ccc(CN(Cc2cccn2-c2nnc(N3CCCC3=O)s2)C(=O)Nc2ccccc2Cl)cc1 | 11.2µM
CCc1cc(=O)n(CC(=O)Nc2ccccc2C)c(-c2cccc(F)c2)n1 | -
CCNC(=O)[C@@H]1C[C@@H](NC(=O)Cn2nc(C)cc2N)CN1C1CCOCC1 | -
SMILES | Pf Dd2 growth
COc1ccc(N(C)C(=O)c2c(C)oc3c2CN(Cc2ccc(F)cc2)CC3)cc1 | 12.6µM
O=S(=O)(c1ccccc1C(F)(F)F)N1CCC(C2CCNC2)CC1 (centres undefined) | -
CC(C)(C)NC(=O)N1CCCCCNC(=O)CC1c1ccccc1 (centres undefined) | -
O=C(CC1CCOCC1)N1CCN(Cc2cccc(F)c2)CC1 | -
CCN1CCCCC12Cc1ccccc1CN(C(=O)C1CCN(C)CC1)C2 (centres undefined) | -
Cc1ccc(-c2ccc3nnc(CNC(=O)C4CC4)n3n2)cc1 | -
O=C(c1ccoc1)N1CCC(Nc2cccn3ncnc23)CC1 | -
O=C(NCCc1c[nH]c2ccccc12)[C@@H]1C[C@H]2C(=O)NCCCCCCN(C(=O)c3ccco3)[C@H]2C1 | 1.12µM
COC(=O)c1ccccc1NC(=O)Cc1noc2ccc(C)cc12 | -
COC(=O)c1ccc2nc(C[C@@H]3C[C@@H](C(C)C)[C@H](CNC(=O)CCCC(=O)O)C=C3C)[nH]c2c1 | -
CN1CC(=O)N(C2CCCNCC2)Cc2c1ncnc2N1CCC(N2CCCC2)CC1 (centres undefined) | -
O=C(c1cn(C2CCCCC2)nn1)N1CCSCC1 | -
CCN1C(=O)c2ccccc2Sc2ccc(NC(=O)N3CCN(c4cc(C)ccc4C)CC3)cc21 | -
c1ccc(CCc2noc(-c3ccc(N4CCCOCC4)nc3)n2)cc1 | -
COc1ccc(CCN2C(=O)N(c3ccccc3)C(=O)C2CC(=O)Nc2ccccc2)cc1 (centres undefined) | -
Cc1ccc(Cn2cc(S(=O)(=O)c3ccccc3)c(=O)c3cc(F)c(N4CCOCC4)cc32)cc1 | 10µM
Cc1cnc(-c2ccccc2)n1C1CCN(C(=O)c2ccco2)CC1 | -
O=S(=O)(c1ccccc1)N1CCC(n2cnnc2C2CC2)CC1 | -
CC1(C)[C@H](Cc2cc(COc3ccccc3)on2)C[C@@H]1NC1CCC1 | 11µM
CCC(C)OC(=O)/C(C#N)=C\c1ccc(-c2ccccc2Cl)o1 (centres undefined) | -
COc1ccc(C(=O)N2CCc3ccc(C(=O)NCc4ccccc4C)cc32)cc1 | -
CN(C)C[C@@H]1CN(C)C[C@H]1N | -
CC(=O)N1CCC(C2CCN(C(=O)C3CNC3)C2)CC1 (centres undefined) | -
Clc1ccc(CCNc2nc3ccccc3c3nc(-c4ccccc4)nn23)cc1 | -
Cc1ccc(-n2cc(CN3CCCCC3C(N)=O)c(-c3cccc(C)c3)n2)cc1 (centres undefined) | 11µM
SMILES | Pf Dd2 growth
CC1=C(C(=O)OC(C)(C)C)C(c2ccc(Cl)cc2)N2C(CC(=O)N3CCOCC3)=CSC2=N1 (centres undefined) | -
CCOc1ccc(-n2c(Cc3ccccc3)nnc2SCc2nc(-c3ccccc3C)no2)cc1 | -
COc1ccc(F)cc1C(=O)NCc1c(C)ncc2c1CCNC2 | -
Cc1ccc(C(=O)N2CCc3nc(C4CC4)nc(-c4ccc(Cl)cc4)c3C2)cc1 | -
CC1(COCC2CC2)COc2ccc(C(=O)NCc3cccc(F)c3)cc2N1 (centres undefined) | -
CN1CCC(N[C@H]2C[C@@H](Cc3cc(C(C)(C)C)on3)C2(C)C)CC1 | 5.01µM
CCc1cc(NCC(O)CN2CCCCC2)ncn1 (centres undefined) | -
CCOc1ccc(NC(=O)CC2C(=O)N(c3ccc(OC)cc3)C(=O)N2C2CCCCC2)cc1 (centres undefined) | -
CC(=O)N1CCN(c2ccnc(-c3nnc(C)n3-c3ccccc3)c2)CC1 | -
COc1ccc(NC(=O)N2CCC3(CC2)N(CC2CC2)C(=O)CS3=O)cc1 (centres undefined) | -
NCc1ccccc1-c1cccc(Cl)c1 | 8.91µM
Cn1cc(CN2C[C@@H]3C[C@H](C2)c2ccc(NC(=O)c4cccs4)c(=O)n2C3)c2ccccc21 | 7.9µM
COc1cccc(-c2cc3c(=O)n(CCNC(=O)c4ccc(F)cc4)ccn3n2)c1 | -
O=c1c2cc(-c3ccccc3)nn2ccn1CC(O)c1ccccc1 (centres undefined) | -
C[C@@H]1CN(C(=O)c2ccc(-c3nnn(C)n3)cc2)C[C@@]1(O)C1CC1 | -
CN1CCC(Cn2ccc3c(N4CCOCC4)nc(-c4cccc5[nH]ccc45)cc32)CC1 | -
COc1ccc2c(c1)OCC(CNC(=O)c1scc3c1OCCO3)C2 (centres undefined) | -
CCOc1ccc(-c2cc3c(=O)n(CC(O)c4ccc(C(C)C)cc4)ccn3n2)cc1 (centres undefined) | -
O=c1ccc(-c2cccs2)c2n1C[C@H]1C[C@@H]2CN(S(=O)(=O)c2cccs2)C1 | -
